# According to PubChem BioAssay AID1209 (Sanford-Burnham Center for Chemical Genomics, 2008):
# Out of some 190,000 compounds screened, about 810 (0.43%) were called active. This is one part of a sample in which actives are shown more often than they occur. Cut-off read from the data, not from the text of the source: active = inhibition above about 50%; inactive = the rest.
# Target: Mannose-6-phosphate isomerase (Homo sapiens) (UniProt P34949)
# Experiment: MPI enzyme activity inhibition – biochemical, fluorescence intensity, coupled assay, primary screen (AID 1209);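 note: plate controls were DMSO vehicle for no effect and wells lacking substrate for full effect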
# Settings: purified PMI enzyme, at 20 µM, stronger effect = higher value
# Mannose-6-phosphate isomerase (Homo sapiens), sequence (P34949 whole entry, looked up): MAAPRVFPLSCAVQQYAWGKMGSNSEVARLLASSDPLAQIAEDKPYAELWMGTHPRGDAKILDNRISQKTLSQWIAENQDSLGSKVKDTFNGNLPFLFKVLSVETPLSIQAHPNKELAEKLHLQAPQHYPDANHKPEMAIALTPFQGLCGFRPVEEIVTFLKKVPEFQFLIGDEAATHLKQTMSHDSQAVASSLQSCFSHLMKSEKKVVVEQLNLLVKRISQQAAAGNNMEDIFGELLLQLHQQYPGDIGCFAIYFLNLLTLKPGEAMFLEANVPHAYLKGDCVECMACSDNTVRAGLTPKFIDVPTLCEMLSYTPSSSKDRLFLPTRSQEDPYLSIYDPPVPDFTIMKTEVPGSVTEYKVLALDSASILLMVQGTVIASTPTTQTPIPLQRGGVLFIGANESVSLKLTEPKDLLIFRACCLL
row,Structure (SMILES),inhibition
1,COc1ccnc(Oc2ccc(Cl)cc2)c1C#N,-5.9% (inactive)
2,O=C(CC1C(=O)NC2CCCCC2N1C(=O)c1ccc(F)cc1)Nc1ccccc1 (stereo not drawn),0.9% (inactive)
3,COC(=O)c1c(NC(=O)c2ccco2)sc(C)c1C,5% (inactive)
4,CCOC(=O)c1c(C2COc3ccccc3O2)csc1NC(=O)c1ccccc1 (stereo not drawn),15.6% (inactive)
5,COc1cccc(N2CCN(Cc3ccsc3)CC2)c1,-5.2% (inactive)
6,c1ccc(OCc2nnc3n2N=C(c2ccccc2)CS3)cc1,47.7% (inactive)
7,O=S1(=O)CCN2C(c3cccc4ccccc34)=CSC2=N1,2.1% (inactive)
8,O=C(O)CS(=O)(=O)CC(=O)NCc1cccc(C(F)(F)F)c1,-2.8% (inactive)
9,O=C(O)CNC(=O)CC1S/C(=N/N=C2/NC(=O)CS2)NC1=O (stereo not drawn),25.1% (inactive)
10,Cc1cc(C(C)(C)C)c(O)c(C(C)(C)C)c1,0% (inactive)
11,O=C1c2ccccc2C(=O)N1Cc1nc2ccccc2o1,-0.5% (inactive)
12,O=C(CNCc1ccc(F)cc1)Nc1ccccc1[N+](=O)[O-],5% (inactive)
13,Cc1ccc(S(=O)(=O)N2CCCC2C(=O)Nc2nccs2)cc1 (stereo not drawn),-9.8% (inactive)
14,Cc1c(NC(=O)CCC2CCCCC2)c(=O)n(-c2ccccc2)n1C,-13.7% (inactive)
15,COc1ccc(NC(=S)Nc2cccc3cnccc23)cc1,64.2% (active)
16,Cc1nn(-c2ccccn2)c2c1-c1nc(N)ncc1CC2,4.1% (inactive)
17,O=S(=O)(NCCNS(=O)(=O)c1cccs1)c1cccs1,-15.3% (inactive)
18,O=C(c1cc(-c2ccco2)on1)N1CCN(c2ccccc2)CC1,53.5% (active)
19,Nc1ccc(-c2ccc(N)c([N+](=O)[O-])c2)cc1[N+](=O)[O-],-6.5% (inactive)
20,O=C(COC(=O)C(Cc1ccccc1)NC(=O)c1ccccc1)c1ccccc1 (stereo not drawn),6.8% (inactive)
21,O=C(CSc1nc2ccc(S(=O)(=O)N3CCOCC3)cc2[nH]1)N1CCOCC1,66% (active)
22,S=C(c1ccc(-c2ccccc2Cl)o1)N1CCOCC1,70.8% (active)
23,O=C(NC1CCCCCCC1)c1ccc2c(c1)N(Cc1ccc(F)cc1)C(=O)CS2=O (stereo not drawn),0.6% (inactive)
24,CCOC(=O)c1oc2ccccc2c1NC(=O)CN1CCOCC1,-0.8% (inactive)
25,COc1cccc(/C=N/NC(=O)C(=O)N/N=C/c2cccc(OC)c2OC)c1OC,-0.6% (inactive)

row,Structure (SMILES),inhibition
1,NC(=S)N/N=C/c1cc([N+](=O)[O-])ccc1Cl,-2.2% (inactive)
2,COC(=O)c1ccc(-c2nc(O)c3cnccn23)cc1,-13.6% (inactive)
3,Cc1cccc2cc(C#N)c(SCc3nnc(-c4ccccc4[N+](=O)[O-])o3)nc12,11.1% (inactive)
4,CN1CCN(C(=O)c2cnn3c(C(F)F)cc(C4CC4)nc23)CC1,9.1% (inactive)
5,COc1ccc(Nc2cc(C)nc3ccccc23)cc1,16% (inactive)
6,CC1=C(CC(=O)c2ccc(Cl)cc2)C(=O)c2ccccc2C1=O,-15.5% (inactive)
7,O=S1(=O)N=C(Nc2nncs2)c2ccccc21,23.3% (inactive)
8,COc1ccccc1/C=N/NC1=NCCCCC1,2.7% (inactive)
9,O=C(Nc1ccc2c(c1)OCCO2)c1ccc2ccccc2n1,-3.6% (inactive)
10,Cc1cc2nc3c(=O)n(C4CCCCC4)c(=O)[nH]c3nc2cc1N,51.7% (active)
11,O=C(CN1CCCC1)Nc1ccc(F)cc1,-11.5% (inactive)
12,CCCC(c1c(C)n(C)n(-c2ccccc2)c1=O)c1c(C)n(C)n(-c2ccccc2)c1=O,3.4% (inactive)
13,Oc1c(Cl)cc(Cl)c2cccnc12,21.3% (inactive)
14,C=CCOc1c(Cl)cc(CNc2ccc3[nH]c(=O)[nH]c3c2)cc1OC,26.3% (inactive)
15,CCc1nc(N=Nc2c(O)[nH]c3ccccc23)c2c3c(sc2n1)CCC3,-5.7% (inactive)
16,Clc1ccc(N/N=C/c2ccncc2)cc1Cl,5.3% (inactive)
17,O=C(CCC1CCCCC1)NCCN1C2=NC[C@H](Cc3ccc(O)cc3)N2C[C@H]1Cc1ccc(O)cc1,5% (inactive)
18,CCOC(=O)c1c(NCC2CCCO2)c2ccccc2[nH]c1=O (stereo not drawn),-8.8% (inactive)
19,CN1CCN(C(c2cccnc2)c2ccc3cccnc3c2O)CC1 (stereo not drawn),39.6% (inactive)
20,COCCCNC(=O)CCC(=O)NNc1nc2ccccc2c2nc(C)nn12,-1.5% (inactive)
21,Cc1c(Cc2ccc3c(c2)OCO3)sc(NC(=O)c2cccc3ccccc23)c1C(N)=O,56.7% (active)
22,Nc1ccc2c(c1)OC1(CCCCC1)O2,55.6% (active)
23,O=C1C(=O)c2c(C(=O)c3ccccc3)coc2-c2ccccc21,73.4% (active)
24,CC(C)C[C@H](NS(=O)(=O)c1ccc(Br)cc1)C(=O)O,5.2% (inactive)
25,Cc1cc2cc(C=O)c(Cl)nc2cc1C,61.2% (active)

row,Structure (SMILES),inhibition
1,Cc1sc(NC(=O)CSc2nnnn2C)c(C#N)c1C,4.7% (inactive)
2,O=C(COC(=O)c1ccccc1NC(=O)C1CC1)c1ccc2c(c1)OCCO2,20.7% (inactive)
3,O=S(=O)(NCCN1CCOCC1)c1cccs1,68.9% (active)
4,N#CC1=C2SCN(Cc3ccccc3)CN2C(=O)CC1c1cccs1 (stereo not drawn),40.2% (inactive)
5,Cn1c(N)c(C(=O)NCc2ccccc2)sc1=S,12.3% (inactive)
6,Cc1ccc(NC(=O)CSc2n[nH]c(-c3ccco3)n2)c(C)c1,-4% (inactive)
7,CCN(CCC(=O)Nc1cc(OC)cc(OC)c1)Cc1ccccc1,6.5% (inactive)
8,CN1/C(=C/c2cc[n+](C)c3ccccc23)C=Cc2ccccc21,70.7% (active)
9,N#Cc1c(NCCCO)nc(NCc2ccccc2)c2c1CCN(Cc1ccccc1)C2,56.3% (active)
10,Cc1cc(C)n(CC(=O)N/N=C/c2ccc3c(c2)OCO3)n1,12.1% (inactive)
11,CCOC(=O)CC(NC(=O)Cc1ccccc1)c1ccccc1Cl (stereo not drawn),13.1% (inactive)
12,CCc1onc(C)c1C(=O)O,-13.1% (inactive)
13,CCCCN(CC)c1nc(N)c2c(N)nc(OCC)cc2c1C#N,37.5% (inactive)
14,Cc1ccc(Cl)cc1N1CCN(C(=O)CN2C(=O)c3cccc4cccc2c34)CC1,12.6% (inactive)
15,Cc1ccc(NC(=O)c2ccc(N/N=C/c3cccc(O)c3)c([N+](=O)[O-])c2)cc1,5.1% (inactive)
16,CC1=CC(C)(C)Nc2ccc(OC(=O)CN3C(=O)c4cccc5cccc(c45)C3=O)cc21,53.4% (active)
17,O=C(O)/C=C/C(=O)c1ccc2c(c1)NC(=O)CO2,64.4% (active)
18,COc1ccc(C(=O)NC(C)c2ccccc2)cc1Br (stereo not drawn),3.2% (inactive)
19,CCOc1ccc(N2C(=O)CC(N(CCc3ccc(OC)c(OC)c3)C(=S)Nc3ccccc3)C2=O)cc1 (stereo not drawn),19.8% (inactive)
20,COc1cc(C(=O)O/N=C2\C=CC(=O)C(C)=C2)cc(OC)c1OC,50.7% (active)
21,CC[n+]1ccc(C[n+]2ccccc2)c2ccccc21,96.8% (active)
22,CS(=O)(=O)N(CC(=O)NCC1CCCO1)c1cccc([N+](=O)[O-])c1 (stereo not drawn),-8.6% (inactive)
23,COc1cccc(C(c2sc3nc(C)nn3c2O)N2CCc3ccccc3C2)c1 (stereo not drawn),65.3% (active)
24,Cc1ccc2sc(C)[n+](CCCS(=O)(=O)[O-])c2c1,-3% (inactive)
25,O=C(CNC(=O)c1cccs1)NCC(=O)OCc1cccc(Cl)c1,4.5% (inactive)

row,Structure (SMILES),inhibition
1,Cc1cccc(CSC2=NCCN2C(=O)C2CC2)c1,5.8% (inactive)
2,CS(=O)(=O)N1CCN(c2ccc(NC(=O)CSc3nnc(-c4ccco4)o3)cc2)CC1,-8.2% (inactive)
3,O=[N+]([O-])c1nn(-c2ccccc2)n(O)c1=NCCc1ccccc1,-5.6% (inactive)
4,CCOc1ccc(NC(=S)Nc2cccc3cnccc23)cc1,64.9% (active)
5,O=C(Nc1ccc(F)cc1)c1ccc(Cn2cnnn2)cc1,-9.3% (inactive)
6,COc1ccccc1C(OC(=O)c1cccs1)C(=O)NCc1ccco1 (stereo not drawn),-1.9% (inactive)
7,CC(NC(=O)c1ccc(C(F)(F)F)cc1)C(c1ccccc1)N1CCOCC1 (stereo not drawn),-8.2% (inactive)
8,COc1ccc(C)cc1NC(=O)CSc1nnc(-c2ccco2)n1N,10.6% (inactive)
9,O=C(CSc1ncccn1)N1CCN(C(c2ccccc2)c2ccccc2)CC1,20.8% (inactive)
10,N#CC1=C2SCN(Cc3ccco3)CN2C(=O)CC1c1ccc(Cl)cc1 (stereo not drawn),28.7% (inactive)
11,O=C(NCc1ccc(F)cc1)C(c1cccs1)N(C(=O)c1csnn1)C1CC1 (stereo not drawn),0.7% (inactive)
12,c1cc2c3c(cccc3c1)C(N1CCCCCC1)=N2,15.8% (inactive)
13,O=C(CSc1nc2[nH]ncc2c(=O)n1-c1ccccc1)NCc1cccs1,-10.6% (inactive)
14,O=c1cc2[nH]c3ccccc3c(=O)n2nc1-c1ccccc1,63.9% (active)
15,CCOC(=O)c1c(N)sc(C(=O)Nc2ccccc2F)c1C,11.6% (inactive)
16,CCOC(=O)C1=C(C)N[C@@]2(O)c3ccccc3C(=O)[C@@]12O,21% (inactive)
17,CSC1=N/C(=C\c2ccc(C)s2)C(=O)S1,7% (inactive)
18,Cc1ccc(C(=O)CC(=O)c2cc(Cl)ccc2O)cc1,-10.2% (inactive)
19,COc1ccc(-n2c(N)c(C(=O)NCC3CCCO3)sc2=S)cc1 (stereo not drawn),6% (inactive)
20,CCCCN(C(=O)c1ccc(S(=O)(=O)N(C)C)cc1)c1nc2ccccc2s1,11.7% (inactive)
21,CCOC(=O)/C(C(=O)Nc1ccc(Br)cc1)=C1/NC(C)(C)Cc2ccccc21,3.3% (inactive)
22,Cc1nnc(Sc2cc(NCCO)c([N+](=O)[O-])c3nonc23)s1,-0.7% (inactive)
23,COc1ccc(N2CCC(CNS(=O)(=O)c3cccc(C(F)(F)F)c3)C2)cc1 (stereo not drawn),65.5% (active)
